Values joined by “and” are separate entries in the source; they are usually repeats but may differ in a detail not shown here. Equal values may be shown once. In all, about 260,000 compounds went through this assay and about 1,500 (0.58%) were called active. Another 5% or so got no clear call; they are omitted.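 Rule for the calls: active = inhibition above a set limit at one or more doses, reproduced on every date tested; inconclusive = results disagree between test dates, or hit never tested in dose response; inactive = the rest.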 The list is a sample of the results. Results with a measured potency or affinity are listed apart.

The inhibition is the change of the read-out against control, counted positive when it falls.

The assay addresses Virion infectivity factor (Human immunodeficiency virus type 1 group M subtype B (isolate BH10)) + Virion infectivity factor (Human immunodeficiency virus type 1 group M subtype B (isolate BRU/LAI)) + Virion infectivity factor (Human immunodeficiency virus type 1 group M subtype B (isolate PCV12)) + Virion infectivity factor (Human immunodeficiency virus type 1 group M subtype B (isolate HXB2)) + DNA dC->dU-editing enzyme APOBEC-3G (Homo sapiens) (UniProt P69720+P69721+P69722+P69723+Q9HC16). As to the kind of experiment: HIV-1 Vif–A3G interaction blockers – biochemical, TR-FRET, GST-Vif 1-94, biotin-A3G peptide, dose response retest, primary screen (AID 1117319).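 Note: Vif residues 1-94 fused to GST binding biotinylated APOBEC3G peptide 110-148; 0% = full assay without inhibitor and 100% = GST in place of GST-Vif.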 The settings on record: TR-FRET GST-Vif / biotin-A3G peptide binding; stronger effect = higher value.
Take `CC1(C)Cc2ccccc2C2CC(O)C(=O)N21` (stereo not given): the inhibition was 4.18% (inactive). As to `CC(=O)N1Cc2ccccc2C(C)CC12CCCC2` (stereo not given), the inhibition is -6.77% (inactive). Consider `NC(=O)c1ccc[n+](Cc2ccc(-c3ccccc3)cc2)c1`, for which the inhibition was 8.95% (inactive). As for `Cc1ccc(CN2C(=O)c3ccccc3NC2c2cc(Br)ccc2O)cc1` (stereo not given), the inhibition is -3.39% (inactive).

`CCCCCCCCOC(=O)c1cc([N+](=O)[O-])c(Sc2ncnc3nc[nH]c23)c([N+](=O)[O-])c1`: the inhibition was 29.5% (inactive). For `CCOC(=O)C(C)(C)Sc1ncnc2nc[nH]c12`, the inhibition was -1.07% (inactive). `CCn1c(SCC(=O)NCCc2ccccc2)nc2sc3c(c2c1=O)CCN(C)C3`: the inhibition was 14.3% (inactive). `COc1ccccc1CCc1nnc(CCC(=O)NCC[C@@H]2C[C@@H]3C=C[C@H]2C3)o1`: the inhibition is 2.31% (inactive). Regarding `O=C(c1ccco1)N1CCN(Cc2cc(=O)c(OCc3ccccc3Cl)co2)CC1`, the inhibition was -9.22% (inactive). For `N#CC(C#N)=C1C=C2C=C(N3CCCCCC3)CCC2CC1` (stereo not given), the inhibition is 8.28% (inactive). With `N#CC1=C(N)C2=CCCC[C@H]2[C@H](c2ccc(Br)cc2)C1(C#N)C#N`, the inhibition is 4.38% (inactive).

`Cc1nc(C(=O)O)nn1-c1cc(Cl)ccc1Cl`: the inhibition was 2.06% (inactive).

Take `Cc1cccc(N(C(=O)CNC(=O)c2ccco2)C(C(=O)NC2CCCC2)c2cccnc2)c1` (stereo not given): the inhibition is -6.56% (inactive). Consider `CN(C)S(=O)(=O)c1cccc(NC(=O)CSc2nncn2-c2ccccc2)c1`, for which the inhibition is 1.63% (inactive). For the molecule `COc1cc([C@H]2[C@@H]3CCCC[C@]3(O)CCN2Cc2ccccc2F)ccc1O`, the inhibition is 4.71% (inactive). Turning to `O=C(CN1CC(=O)Oc2ccccc21)OCC(=O)c1cccc(Br)c1`, the inhibition is 20.7% (inactive). Turning to `O=c1cc(O)c(-c2ccccc2Cl)c(Cl)[nH]1`, the inhibition was -2.11% (inactive). For the molecule `O=c1cc(-c2ccccc2)c2c([nH]1)CCCC2`, the inhibition is -2.63% (inactive). For `CC(c1ccccc1)n1c(SCC(=O)Nc2ccccc2)n[nH]c1=O` (stereo not given) the value was -10.8% (inactive); for `Oc1ccccc1C1Nc2cccc3cccc(c23)N1`, 20% (inactive); for `CCN(CC)c1ccc(C2Nc3cccc4cccc(c34)N2)c(O)c1`, 6.26% (inactive).

For the molecule `Cc1ccc(-c2cc3cccc[n+]3cc2-c2ccc(C)cc2)cc1`, the inhibition was 10.5% (inactive). For `Cc1csc2cc(-c3cccc([N+](=O)[O-])c3)c(-c3cccc([N+](=O)[O-])c3)c[n+]12`, the inhibition was 1.42% (inactive).

Take `Cn1nccc1C(=O)Nc1ccc2c(c1)OCO2`: the inhibition is -8.05% (inactive). On to `O=C(CSc1nnc2scc(-c3ccc(Cl)cc3)n12)NCc1ccc2c(c1)OCO2`, for which the inhibition is 31.6% (inactive). As to `Cc1c(NC(=O)CN2CCN(c3ccc(F)cc3)CC2)c(=O)n(-c2ccccc2)n1C`, the inhibition is -4.9% (inactive). `Cc1c(NC(=O)CN2CCN(c3ccccc3)CC2)c(=O)n(-c2ccccc2)n1C`: the inhibition was 2.33% (inactive). As to `C=CCn1c(=O)c2ccccc2n2c(SCc3nc4ccccc4s3)nnc12`, the inhibition is 0.94% (inactive). In the case of `Cc1oc(-c2ccccc2F)nc1CS(=O)CC(=O)NCc1ccccc1` (stereo not given), the inhibition is -9.75% (inactive).

As for `Nn1cnnc1N/N=C/c1ccc(Cl)cc1Cl`, the inhibition was -0.88% (inactive).

On to `COc1ccc(-c2cc(C(=O)Nc3c(C)n(C)n(-c4ccccc4)c3=O)no2)cc1OC`, for which the inhibition is -4.54% (inactive). In the case of `COc1ccc(-c2cc(C(=O)Nc3c(C)n(C)n(-c4ccccc4)c3=O)no2)cc1`, the inhibition is -3.59% (inactive).

Turning to `Cc1ccc(-c2cc(C(=O)Nc3c(C)n(C)n(-c4ccccc4)c3=O)no2)cc1`, the inhibition was -0.77% (inactive). With `Cc1c(NC(=O)c2cc(-c3ccccc3)on2)c(=O)n(-c2ccccc2)n1C`, the inhibition is -2.53% (inactive). In the case of `Cc1ccc(NC(=O)C2CC(O)CN2C(=O)OCc2ccccc2)cc1C` (stereo not given) it was -2.11% (inactive); in that of `CCc1nn2c(NCCOC)cc(C)nc2c1-c1ccc(F)cc1`, -2.39% (inactive); in that of `CC1CCCCC1NC(=O)Cn1nnc2ccccc2c1=O` (stereo not given), -5.45% (inactive). Turning to `CCCN(C(=O)COc1ccc(C(C)=O)cc1OC)C1CCS(=O)(=O)C1` (stereo not given), the inhibition is -0.07% (inactive). For `CC(C)OCCCNCc1cccs1` the value was -0.18% (inactive); for `CCSC1=N/C(=C\c2ccc(-c3ccccc3[N+](=O)[O-])o2)C(=O)S1`, 13.5% (inactive). With `CCCSC1=N/C(=C\c2ccsc2)C(=O)S1`, the inhibition is 0.21% (inactive). As for `CCCSC1=N/C(=C\c2ccc3c(c2)OCO3)C(=O)S1`, the inhibition was 27% (inactive). Turning to `C=CCSC1=N/C(=C\c2ccc(C(=O)O)cc2)C(=O)S1`, the inhibition is -15.6% (inactive).

Turning to `C=CCSC1=N/C(=C\c2ccsc2)C(=O)S1`, the inhibition was 2.35% (inactive).

As to `CCOc1c(OC(C)=O)ccc(/C=C2\N=C(SCC)SC2=O)c1[N+](=O)[O-]`, the inhibition was 9.49% (inactive).

For `COc1ccccc1NC(=O)NCCN1C(=O)C2C3C=CC(C3)C2C1=O` (stereo not given), the inhibition was 4.08% (inactive).

Turning to `CCOC(=O)c1c(-c2ccc(Cl)cc2)cn2ccccc12`, the inhibition is 13.8% (inactive). For `COc1ccc(OC)c(NC(=O)c2ccccc2N(Cc2ccccc2)S(C)(=O)=O)c1` the value was 7.69% (inactive); for `CC(OC(=O)c1ccc(Cl)nc1)C(=O)NC1(C#N)CCCCC1` (stereo not given), 2.48% (inactive); for `COc1cccc(C(=O)NCC(c2ccc3c(c2)OCO3)N2CCN(c3ccc(F)cc3)CC2)c1` (stereo not given), -2.23% (inactive). Turning to `CC(=O)N1CCOc2ccc(S(=O)(=O)NCCc3cccc(C)c3)cc21`, the inhibition was 2.22% (inactive).

As for `Cc1ccc2cc(CN(Cc3ccc4c(c3)OCO4)Cc3nnnn3Cc3ccco3)c(=O)[nH]c2c1C`, the inhibition was -12.9% (inactive) and 10.6% (inactive). `Cc1ccc2cc(CN(CCN3CCOCC3)Cc3nnnn3Cc3ccco3)c(=O)[nH]c2c1C`: the inhibition is 11.1% (inactive). On to `COC(=O)c1ccc(Cn2nc(C)c(Cl)c2C)o1`, for which the inhibition was 3.48% (inactive). Turning to `Clc1cccc(CON/C=N/c2ncnc3sccc23)c1`, the inhibition was -6.38% (inactive). Take `CC(=O)Nc1ccccc1OCC(=O)NCCC1=CCCCC1`: the inhibition is -8.53% (inactive). In the case of `CCN(CC)c1ccc2cc(C=O)c(=O)oc2c1` it was 24.5% (inactive). For `CCN(CC)c1ccc2c(C)c(Cl)c(=O)oc2c1`, the inhibition is -11.9% (inactive). As to `CC(C)N=C1SCC(C)(/C=N/O)S1` (stereo not given), the inhibition is 5.98% (inactive). For `O=C1[C@@H]2[C@H](Cc3ccc(O)cc3)N[C@]3(C(=O)Nc4ccccc43)[C@@H]2C(=O)N1c1ccc(F)cc1` the value was 3.97% (inactive); for `O=C1[C@@H]2C(Cc3ccc(O)cc3)NC3(C(=O)Nc4ccc(F)cc43)[C@@H]2C(=O)N1c1ccccc1` (stereo not given in full), -9.27% (inactive); for `CCN=C1SC(CC(N)=O)C(=O)N1CC` (stereo not given), 9.83% (inactive).

In the case of `Cc1nc(N2CCN(C(=O)c3ccco3)CC2)nc2c1C(=O)CC(C)C2` (stereo not given), the inhibition is -2.42% (inactive).

Turning to `COc1ccc(Cl)cc1NC(=O)c1cnccn1`, the inhibition is 3.9% (inactive).

As for `Cc1nc(N)c(C#N)c(-c2ccc3c(c2)OCO3)c1C`, the inhibition is -4.59% (inactive). With `Cc1c(C)n(C(=O)CSc2ncn[nH]2)c2ccccc12`, the inhibition was -2.61% (inactive).

Consider `Cc1[nH]c2ccccc2c1C(=O)CSc1nc2ccccc2[nH]1`, for which the inhibition was 30.3% (inactive).

Regarding `CSc1cccc(NC(=O)c2cnn3ccccc23)c1`, the inhibition was 1.6% (inactive). With `CC(=O)c1ccc(NC(=O)c2cnn3ccccc23)cc1`, the inhibition was 1.77% (inactive). Take `COc1ccc(N2CCN(C(=O)CSc3ncn[nH]3)CC2)cc1`: the inhibition was 7.54% (inactive).

For `COc1ccc(-n2nnnc2/C=C/Nc2cc(C(F)(F)F)ccc2OC)cc1`, the inhibition is -7.87% (inactive). For `C=C(C1=CCN(S(=O)C(C)(C)C)[C@H]1CCO)c1ccccc1` (stereo not given in full) the value was -5.4% (inactive); for `Cc1nc2nc(C)c(CCC(=O)N3CCN(c4ccccn4)CC3)c(C)n2n1`, 8.31% (inactive); for `Cc1nc2cc(-c3ccccc3)nn2c(C)c1CCC(=O)N1CCN(c2ccccc2)CC1`, -3.02% (inactive). `Cc1ccc(/C=N/n2cnc3sc4c(c3c2=O)CCCC4)o1`: the inhibition was 8.22% (inactive). Turning to `CCN(C(=S)Nc1cccnc1)c1ccccc1`, the inhibition was -9.76% (inactive). For `CC(C)N(C(=S)Nc1cccnc1)c1ccccc1` the value was 4.04% (inactive); for `O=[N+]([O-])c1ccccc1N/N=C/c1ccc2c(c1)OCO2`, 26.8% (inactive); for `Cc1c(-c2ccccc2)nc2ccccc2c1C(=O)NCc1cccs1`, 10.6% (inactive). On to `COc1cc(NC(=O)c2cnn3c(C)cc(C)nc23)c(OC)cc1Cl`, for which the inhibition is 0.24% (inactive). `Cc1ccc(NC(=O)c2cc3nc(C)cc(C)n3n2)cc1`: the inhibition was 3.27% (inactive). For the molecule `COc1cc(C2c3c([nH]c(=O)[nH]c3=O)Nc3ccc4ccccc4c32)cc(OC)c1OC` (stereo not given), the inhibition is 1.71% (inactive). Consider `CCC(=O)N(c1nnc(SCC(=O)Nc2sccc2C(N)=O)s1)C1CC1`, for which the inhibition is 4.16% (inactive). In the case of `O=C(OC1CCCCC1)c1ccc(NC(=O)C2CCCCC2)cc1`, the inhibition is 2.8% (inactive). Turning to `CCOC(=O)c1ccc2c(c1)C(=O)N(C1CCCCC1)C2=O`, the inhibition was 6.81% (inactive). On to `Fc1ccc2c(c1)C1C=CCC1C(c1cc3c(cc1Br)OCO3)N2` (stereo not given), for which the inhibition is 1.91% (inactive). With `O=C1CN(C(=O)c2c(F)cccc2F)C(c2ccccc2)c2cc(Br)ccc2N1` (stereo not given), the inhibition was -0.06% (inactive). For `CCOC(=O)c1ccc2nc(C)c3c(c2c1)OC(C)C3` (stereo not given) the value was -3.24% (inactive); for `O=C(O)CCC(=O)Nc1ccc(C(=O)OC2CCCCC2)cc1`, 9.06% (inactive). As for `CCN(CC)C(=O)c1ccc(-c2ccccc2)cc1`, the inhibition is 3.81% (inactive). Take `CCN(CC)C(=O)c1ccc(C)c(Br)c1`: the inhibition is -4.6% (inactive).

Regarding `CN1CC(=O)N(CC(=O)Nc2ccc(N3CCOCC3)cc2)C1=O`, the inhibition is -19.5% (inactive).

Consider `O=C1OC(Cc2ccccc2)(c2ccccc2)c2ccccc21` (stereo not given), for which the inhibition was 3.92% (inactive). In the case of `CN(C(=O)Cn1nnc(-c2cccnc2)n1)C1CCCCC1` it was 8.32% (inactive). For `CCOP(=O)(OCC)C(NC(=O)Nc1ccc(C)c(Cl)c1)c1ccccc1` (stereo not given) the value was 1.69% (inactive).
